# In the supplement of paper PMC13380429:
# System: Vero E6 infected with SARS-CoV-2
# Experiment: morphology score (similarity to uninfected cells); higher = more like uninfected cells
# Details: 24 h
row,Compound,morphology score
1,CO[C@H]1O[C@@H]2O[C@@]3(C)CC[C@H]4[C@H](C)CC[C@@H]([C@H]1C)[C@@]24OO3 [artemether] (10 µM),0.0275
2,C1CCC(NC2CCCCC2)CC1 [dicyclohexylamine] (10 µM),-0.191
3,CCC(=O)OCN1C(=O)C=CC1=O (10 µM),0.14
4,CN1C(=O)N(C)C2C1N(C)C(=O)N2C (stereo unspecified) [mebicar] (10 µM),0.0884
5,O=C(Nc1ccc(C(F)(F)F)cn1)N1CCN(c2ncccc2C(F)(F)F)CC1 (10 µM),0.0927
6,O=C(O)c1cccnc1Nc1cccc(C(F)(F)F)c1 [niflumic-acid] (10 µM),0.127
7,N[C@@H](C(=O)N[C@@H]1C(=O)N2C(C(=O)O)=C(Cl)CC[C@H]12)c1ccccc1 [loracarbef] (10 µM),0.167

# System: Vero E6 infected with SARS-CoV-2
# Experiment: SARS-CoV-2 infection rate relative to infected DMSO; higher = more infection, active = 60 or less
# Details: 24 h
row,Compound,SARS-CoV-2 infection rate
1,CCOC(=O)[C@H](CCc1ccccc1)N[C@@H](C)C(=O)N1[C@H](C(=O)O)C[C@@H]2CCC[C@@H]21 [ramipril] (10 µM),98.5% (inactive)
2,Cc1c(CN(C)C(=O)/C=C/c2cnc3c(c2)CCC(=O)N3)oc2ccccc12 (10 µM),94% (inactive)
3,O=C(O)c1cc(=O)[nH]c(=O)[nH]1 [orotic-acid] (10 µM),104% (inactive)
4,NS(=O)(=O)NCc1csc2ccccc12 (10 µM),87.5% (inactive)
5,Cc1nc(NC(=O)N2CCC[C@H]2C(N)=O)sc1-c1ccnc(C(C)(C)C(F)(F)F)c1 [alpelisib] (10 µM),113% (inactive)
6,C[C@@H](O)[C@@H]1NC(=O)[C@H](CCCCN)NC(=O)[C@@H](Cc2c[nH]c3ccccc23)NC(=O)[C@H](Cc2ccccc2)NC(=O)[C@@H](NC(=O)[C@H](N)Cc2ccccc2)CSSC[C@@H](C(=O)N[C@H](CO)[C@@H](C)O)NC1=O [octreotide] (10 µM),102% (inactive)
7,CCOC(=O)[C@H](CCc1ccccc1)N[C@H]1CS[C@H](c2cccs2)CN(CC(=O)O)C1=O [temocapril] (10 µM),114% (inactive)
8,O=C(O)[C@H](O)c1ccccc1 [mandelic-acid] (10 µM),114% (inactive)
9,"COc1cc2c(cc1OC)[C@H](C)NCC2 [Isoquinoline,-6,7-dimethoxy-1-methyl-1,2,3,4-tetrahydro,] (10 µM)",105% (inactive)
10,CCC[C@@H]1CC2=CC(=O)CC[C@]2(C)[C@H]2CC[C@@]3(C)[C@@H](CC[C@@]3(O)CCC(=O)O)[C@H]12 (10 µM),104% (inactive)
11,Fc1ccc(-c2cncc(CN3CCN(c4cccc5c4OCCO5)CC3)c2)cc1 [adoprazine] (10 µM),101% (inactive)
12,CN(C(=O)CCCOc1ccc2[nH]c(=O)ccc2c1)C1CCCCC1 [cilostamide] (10 µM),103% (inactive)
13,Cc1ncc(C[n+]2csc(CCOP(=O)(O)OP(=O)(O)O)c2C)c(N)n1 [thiamine-pyrophosphate] (10 µM),105% (inactive)
14,COc1ccc(-c2oc3cc(OC)ccc3c2C(=O)c2ccc(C#N)cc2)cc1 (10 µM),97% (inactive)
15,CCCN(CCC)C1Cc2cc(OC)c(OC)cc2C1 (10 µM),109% (inactive)
16,CC(COc1ccccc1Cc1ccccc1)N1CCCCC1 (stereo unspecified) [benproperine] (10 µM),79% (inactive)
17,CC(=O)NO [acetohydroxamic-acid] (10 µM),106% (inactive)
18,CC(=O)OCC(=O)[C@@]1(O)CC[C@H]2[C@@H]3CCC4=CC(=O)CC[C@]4(C)[C@@]3(F)[C@@H](O)C[C@@]21C (10 µM),99.5% (inactive)
19,NC[C@@H](O)CC(=O)O [aminohydroxybutyric-acid] (10 µM),92% (inactive)
20,CC(C)c1cc(CNc2nc(Nc3cc(C4CC4)[nH]n3)cc(N3CCN(C)CC3)n2)on1 (10 µM),112% (inactive)

row,Compound,SARS-CoV-2 infection rate
1,O=C1N(c2ccccc2)c2ccccc2C1(Cc1ccncc1)Cc1ccncc1 [linopirdine] (10 µM),91% (inactive)
2,N[C@@H](CSS(=O)(=O)O)C(=O)O [S-sulfo-L-cysteine] (10 µM),90% (inactive)
3,CCOC(=O)[C@H](Cc1ccc([N+](=O)[O-])cc1)NC(=O)c1ccccc1 (10 µM),84.5% (inactive)
4,COc1cc2c(Nc3ccc(NC(=O)c4ccccc4)cc3)ncnc2cc1OCCCN1CCOCC1 (10 µM),108% (inactive)
5,Cc1cc(C)cc(NC(=O)Cc2ccc(OC(C)(C)C(=O)O)cc2)c1 [efaproxiral] (10 µM),107% (inactive)
6,N[C@@H](Cc1cc(I)c(Oc2ccc(O)c(I)c2)c(I)c1)C(=O)O [liothyronine] (10 µM),108% (inactive)
7,OC(c1ccccc1)(c1ccccc1)C12CC[N+](CCOCc3ccccc3)(CC1)CC2 [umeclidinium] (10 µM),101% (inactive)
8,COc1ccc2c(c1)/C(=C/c1cnc[nH]1)C(=O)N2 (0.833333 µM),109% (inactive)
9,NC[C@H]1O[C@H](O[C@H]2[C@H](O[C@@H]3O[C@H](CO)[C@@H](O)[C@H]3O)[C@@H](O)[C@H](N)C[C@@H]2N)[C@H](N)[C@@H](O)[C@@H]1O [ribostamycin-sulfate] (10 µM),105% (inactive)
10,CNC(=O)c1ccc2c(c1)CCO[C@H]2CCN1CCN(c2ccc(C(N)=O)cc2)CC1 (10 µM),106% (inactive)
11,C[C@H](N)Cc1cccc(O)c1 [gepefrine] (10 µM),106% (inactive)
12,Oc1ccc(-c2c(-c3ccccc3)nn3c(C(F)(F)F)cc(C(F)(F)F)nc23)cc1 (10 µM),104% (inactive)
13,CO[C@H]1O[C@@H]2O[C@@]3(C)CC[C@H]4[C@H](C)CC[C@@H]([C@H]1C)[C@@]24OO3 [artemether] (10 µM),105% (inactive)
14,C1CCC(NC2CCCCC2)CC1 [dicyclohexylamine] (10 µM),114% (inactive)
15,CCC(=O)OCN1C(=O)C=CC1=O (10 µM),97% (inactive)
16,CN1C(=O)N(C)C2C1N(C)C(=O)N2C (stereo unspecified) [mebicar] (10 µM),107% (inactive)
17,O=C(Nc1ccc(C(F)(F)F)cn1)N1CCN(c2ncccc2C(F)(F)F)CC1 (10 µM),93.5% (inactive)
18,O=C(O)c1cccnc1Nc1cccc(C(F)(F)F)c1 [niflumic-acid] (10 µM),104% (inactive)
19,N[C@@H](C(=O)N[C@@H]1C(=O)N2C(C(=O)O)=C(Cl)CC[C@H]12)c1ccccc1 [loracarbef] (10 µM),101% (inactive)
